Among all 2,300 compounds or so, about 2,100 (91%) were called active.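 Rule for the calls: active = compounds raising the signal whose fitted half-maximal concentration is at or below their top tested dose (cut at about 25 µM in these data); inconclusive = flat fit at 30 to 70% activity, or a poor fit; inactive = the rest.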 The set was probably picked from earlier hits. These entries were drawn from the full list. Measured potencies and affinities stand elsewhere.
Assay: cytokine-free beta-cell viability effect – INS-1E rat cells, ATP luminescence, cherry pick, counter-screen for beta-cell apoptosis protection project, dose response (AID 463229);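 note: 0% = median of neutral control wells and 100% = median of positive control wells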
Details: INS-1E rat beta cells, no cytokines, CellTiter-Glo ATP, 48 h; series mostly up to 26 µM; activity change (ATP luminescence): at the top concentration

| SMILES | activity change (ATP luminescence) |
| --- | --- |
| CCOc1ccc(/C=N/Nc2ccc(Cl)nn2)c(O)c1 | 13.6% (inactive) |
| Cc1cc(C)nc(OC(=O)c2ccc(Cl)cc2Cl)n1 | 13.3% (inactive) |
| Cc1ccc(C(=O)O/N=C/c2c(N3CCOCC3)n(C)c3ccccc23)cc1 | -6.85% (inactive) |
| Cc1ccc2c(C)ccc(O)c2n1 | -15.9% (inactive) |
| CCCNC(=O)c1c(N)n(-c2cccc(OC)c2)c2nc3ccccc3nc12 | 11.9% (inactive) |
| CC(=O)Nc1ccc(C2=CC(=O)C[C@H](c3ccc4c(c3)OCO4)C2)cc1 | -42.7% (inactive) |
| FC(F)(F)c1ccccc1NC(=S)N1CCc2ccccc2C1 | 142% (inactive) |
| Fc1ccc(Oc2nc(-c3ccccn3)nc3ccccc23)cc1 | -68.1% (inactive) |
| O=C(CCCN1C(=O)/C(=C/c2ccccc2)SC1=S)NCCCn1ccnc1 | 15.9% (inactive) |
| O=[N+]([O-])c1ccc(/C=N/Nc2ccnc3cc(Cl)ccc23)o1 | 107% (inactive) |
| CC1(C(=O)OCC(=O)N2c3ccccc3Sc3ccccc32)CC1(Cl)Cl (stereo not given) | -6.03% (inactive) |
| Nc1ccc2nn(-c3cccc4ccccc34)nc2c1 | -43.9% (inactive) |
| CC(=O)Cc1cc(O)c2ccccc2c1OC(=O)c1ccc(Br)cc1 | 22.1% (inactive) |
| Cc1cc2cc(CN3C(=O)c4ccccc4C3=O)ccc2n1C | -10.1% [at 12 µM] (inactive) |
| Cc1ccc(NC(=O)c2c(-c3c(F)cccc3Cl)noc2C)cc1F | -18.3% (inactive) |
| O=C1/C(=N\S(=O)(=O)c2cccs2)C([n+]2ccc(CCCc3ccccc3)cc2)=C([O-])c2ccccc21 | -34.3% (inactive) |
| CC(C)(C)c1cc[n+](C2=C([O-])c3ccccc3C(=O)/C2=N\S(=O)(=O)c2ccccc2)cc1 | 2.78% (inactive) |
| Cc1ccccc1Nc1c(-c2ccccn2)nc2c(C)cccn12 | -20.1% (inactive) |
| COc1cc(NC2CCCCC2O)c2nc(-c3ccc(Cl)cc3)ccc2c1 (stereo not given) | -33.5% (inactive) |
| COc1ccc(NC(=O)CN(C)C(=O)/C=C/c2ccc(S(=O)(=O)N3CCCCCC3)cc2)cc1 | 1.68% (inactive) |
| CC(C)C[C@H]1CN=C(Nc2ccccc2)N1CCC(C)c1ccccc1 (stereo not given in full) | 13.4% (inactive) |
| CCC(CC)C(=O)c1c[nH]c(C(=O)NCc2ccccn2)c1 | -14.1% (inactive) |
| O=C(Cc1ccc([N+](=O)[O-])cc1)Nc1cccnc1 | 14.2% (inactive) |
| Cc1ccc(C)c(NS(=O)(=O)c2ccc(OCC(=O)NCc3cccnc3)cc2)c1 | -6.95% (inactive) |
| C/C(=N\NC(N)=S)c1ccncc1 | -12.3% (inactive) |
| O=C(NNC(=O)c1ccccc1OCc1ccccc1)c1ccccc1O | 92.6% (inactive) |
| C/C(Cn1nnc([N+](=O)[O-])n1)=N\NC(=O)c1ccccc1Cl | 53.7% (inactive) |
| Clc1ccc(SCc2cc(N3CCOCC3)nc(-c3ccccn3)n2)cc1 | -38.8% (inactive) |
| CCN(CC)C(=O)C1CCCN(C(=S)Nc2cccc3ccccc23)C1 (stereo not given) | -7.12% (inactive) |
| CC(C)(C)C(=O)NC(Nc1cccc2cccnc12)C(Cl)(Cl)Cl (stereo not given) | -44.1% (inactive) |

— PubChem BioAssay AID463229 (Broad Institute, 2010)
